These results are taken from PubChem BioAssay (Tox21).

Results filed as inconclusive are left out. Where a call stands in place of a potency, no number is given. Active and inactive are the calls of the source. Calls come from the whole dose curve; as a rule, active = well fitted cell-killing curve with a large enough effect in the repeat runs; inconclusive = weak or mixed curves, or effect the other way; inactive = flat fitted curve, though single readings scatter.
Potency is the fitted concentration of half-maximal effect.

This assay is described as follows: qHTS assay to identify small molecule antagonists of the androgen receptor (AR) signaling pathway using the MDA cell line - cell viability counter screen (AID 743041; note: nearly all actives have a fitted effect of over 45% in size). Conditions: MDA-kb2 viability, CellTiter-Fluor, 16 h, cells co-treated with R1881 androgen agonist; series mostly up to 70.3 µM. The text has this: National Center for Advancing Translational Sciences [NCATS]
NIH Chemical Genomics Center [NCGC]
U.S. Environmental Protection Agency [EPA]
National Institutes of Environmental Health Sciences [NIEHS]
National Toxicology Program [NTP]
U.S. Food and Drug Administration [FDA]
Androgen receptor (AR), a nuclear hormone receptor, plays a critical role in AR-dependent prostate cancer and other androgen related diseases. Endocrine disrupting chemicals (EDCs) and their interactions with steroid hormone receptors like AR may cause disruption of normal endocrine function as well as interfere with metabolic homeostasis, reproduction, developmental and behavioral functions. To identify the compounds that inhibit AR signaling, MDA-kb2 AR-luc cell line (from ATCC, deposited by Wilson et al.) was used to screen the Tox21 10K compound library. MDA-kb2 AR-luc cell line is human breast carcinoma cell line that was stably transfected with a luciferase reporter gene under control of the MMTV promoter containing response elements for both androgen receptor (AR) and glucocorticoid receptor (GR). The cytotoxicity of the Tox21 compound library against the MDA-kb2 AR-luc cell line was tested in parallel by measuring the cell viability using CellTiter-Fluor assay (Promega, Madison, WI) in the same wells.
Tox21 Assay Protocol Summary:
MDA-kb2 AR-luc cells were dispensed at 3,000 cells/4 uL/well of culture medium into white wall/solid-bottom 1536-well plates using a Multidrop Combi (ThermoFisher Scientific, Waltham, MA) dispenser. After the assay plates were incubated at a 37C and 0% CO2 for 5 hr, 23 nL of compounds dissolved in DMSO, positive controls or DMSO only was transferred to the assay plate by a Pintool station (Kalypsys, San Diego, CA), followed by addition of 1 uL of agonist (R1881) in culture medium using a Bioraptr Flying Reagent Dispenser (FRD) workstation (Beckman Coulter, Indianapolis, IN, USA). The plates were incubated at a 37C and 0% CO2 for 16 h. After 15.5 h incubation, 1uL of CellTiter-Fluor reagent (Promega) was added using a Bioraptr FRD to each plate for measuring cytotoxicity. The fluorescence intensity was quantified on a ViewLux plate reader (PerkinElmer, Shelton, CT) following 30 min incubation at 37C and 0% CO2.
For the molecule `C=CC(=C)CCCC(C)(C)OC(C)=O`, the Potency entry was “inactive”. With `CO[C@H]1C=CO[C@@]2(C)Oc3c(C)c(O)c4c(O)c(c5c(c4c3C2=O)=NC2(CCN(CC(C)C)CC2)N=5)NC(=O)/C(C)=C\C=C/[C@H](C)[C@H](O)[C@@H](C)[C@@H](O)[C@@H](C)[C@H](OC(C)=O)[C@@H]1C`, the Potency entry was “inactive”. With `CCOC(=O)c1ccccc1OC`, the Potency result is “inactive”. For the molecule `NC(=O)N(O)[C@@H]1COc2cc(OCc3ccccc3)ccc21`, the Potency result was “inactive”.

On to `CC[C@H](NC(=O)c1cc(F)ccc1NS(=O)(=O)c1cccc2cccnc12)c1ccccc1`, for which the Potency entry is “inactive”. As for `Oc1cc(O)c(Cl)cc1Cl`, the Potency result was “inactive”. As for `CCC(C(=O)OCCN(CC)CC)c1ccccc1` (stereo not given), the Potency result is “inactive”.

Consider `CC(=O)OCC(=O)[C@@]12OC(C)(C)O[C@@H]1C[C@H]1[C@@H]3C[C@H](F)C4=CC(=O)C=C[C@]4(C)[C@@]3(F)[C@@H](O)C[C@@]12C`, for which the Potency entry is “inactive”. Regarding `CO[Si](C)(OC)OC`, the Potency entry is “inactive”. For `Cc1c(C(=O)NN2CCCCC2)nn(-c2ccc(Cl)cc2Cl)c1-c1ccc(Cl)cc1`, the Potency entry was “inactive”. `CCCCCCCC/C=C\CCCCCCCC(=O)OC(CO)CO`: the Potency entry was “inactive”. On to `Cc1cc(O)c2c(O)c3c(O)cccc3cc2c1`, for which the Potency result was “inactive”. As for `CCOC(=O)/C=C/C(=O)O`, the Potency result was “inactive”. Consider `CCCC(=O)O[C@]1(C(=O)COC(=O)CC)CC[C@H]2[C@@H]3CCC4=CC(=O)CC[C@]4(C)[C@H]3[C@@H](O)C[C@@]21C`, for which the Potency entry was “inactive”. Regarding `COc1ccccc1N=Nc1c(S(=O)(=O)O)cc2cc(S(=O)(=O)O)cc(NC(C)=O)c2c1O`, the Potency was 45.7 µM (active).

Turning to `CCCCCCOC(=O)C(C)C`, the Potency result was “inactive”. Take `C=CC(C)(C)CC(=O)OC`: the Potency entry is “inactive”. Turning to `Cc1oncc1C(=O)Nc1ccc(C(F)(F)F)cc1`, the Potency entry is “inactive”. For the molecule `O=C(O)c1cccnc1C(=O)O`, the Potency result was “inactive”. As for `C/C=C(\C)C(=O)OCCC(C)CCC=C(C)C` (stereo not given), the Potency result was “inactive”.

Turning to `O=C(CCCN1CCC(O)(c2ccc(Br)cc2)CC1)c1ccc(F)cc1`, the Potency entry is “inactive”. To `Cc1ccc(S(=O)(=O)NC2CCCCC2)cc1` belongs “inactive”; to `N#C/C(=C1/SC[C@@H](c2ccc(Cl)cc2Cl)S1)n1ccnc1`, “inactive”; to `OC/C(Br)=C(\Br)CO`, “inactive”.

As for `O=S(=O)(c1ccccc1)c1ccc(Cl)cc1`, the Potency result is “inactive”. Turning to `Nc1nc(Cl)nc2c1ncn2[C@@H]1O[C@H](CO)[C@@H](O)[C@@H]1F`, the Potency entry was “inactive”. Turning to `O=[N+]([O-])c1cccc(S(=O)(=O)NCCNS(=O)(=O)c2cccc([N+](=O)[O-])c2)c1`, the Potency entry was “inactive”.

For `CCN(Cc1cccc(S(=O)(=O)O)c1)c1ccc(C(=C2C=CC(=[N+](CC)Cc3cccc(S(=O)(=O)[O-])c3)C=C2)c2ccccc2)cc1`, the Potency entry was “inactive”. On to `CCCOCCOCCO`, for which the Potency result is “inactive”. Turning to `CCCCCCCCCCOS(=O)(=O)O`, the Potency entry was “inactive”.

For `CCCCCCCCCCCC(=O)[O][Sn]([CH2]CCC)([CH2]CCC)[O]C(=O)CCCCCCCCCCC`, the Potency entry is “inactive”. To `CC(C)CCCCCOC(=O)CCCCC(=O)OCCCCCC(C)C` belongs “inactive”; to `CC(C)c1nnc2ccc(-c3ocnc3-c3cc(F)ccc3F)cn12`, “inactive”; to `CCCCN(CCCC)C(=S)SSC(=S)N(CCCC)CCCC`, “inactive”. Then `C=C(C)C(=O)OCCOC(=O)CC(C)=O`, with “inactive”; and `O=C(O)C(Cc1cc(I)c(O)c(I)c1)c1ccccc1` (stereo not given), with “inactive”. Take `CO/N=C1\CN(c2nc3c(cc2F)c(=O)c(C(=O)O)cn3C2CC2)CC1CN` (stereo not given): the Potency result was “inactive”. Then `O=S1OCCO1`, with “inactive”; and `Nc1ccc(Cl)cc1[N+](=O)[O-]`, with “inactive”; and `CC(=O)CC(c1ccc([N+](=O)[O-])cc1)c1c(O)c2ccccc2oc1=O` (stereo not given), with “inactive”.
